Shown are actives, neighbours in structure and some others; about 1.3% of the full set was active somewhere.
CRFR2-BP ag: CRF-BP/CRF-R2 complex agonism; HEK293 CRF-R2/CRF-BP, calcium dye fluorescence (FLIPR); percent of saturating CRF peptide response; activation, % at 13.2 µM; 0.46% of 350,000 active;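 active = activation of at least 50%, plus an integration ratio under a set limit after plate pattern correction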;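 also: plate controls were neutral control wells without compound for no effect and CRF at EC100 for full effect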
RTF Ca sens act: increases calcium sensitivity of human cardiac regulated thin filaments. P19429+P45379. IANBD-labeled TnC RTF fluorescence at EC20 calcium; 0% EC20 calcium, 100% full calcium. AID 493008. 0.24% of 340,000 active. activation, % at 7.2 µM;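 active = activation above the mean over all tested compounds plus 3 SD, cut at about 30% in these data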;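 also: rise in fluorescence read as greater calcium sensitivity of cardiac thin filaments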
CRFBP-R2 block: blocks CRF-induced signaling of the CRF-BP/CRF-R2 complex | HEK293 CRF-R2/CRF-BP, CRF-induced calcium fluorescence | inhibition, % at 11.8 µM | AID 588475 | 0.59% of 350,000 active;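 active = inhibition of the ligand-induced calcium signal above about 50% at the single tested concentration, limit read from the data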
RTF Ca sens inh: cardiac RTF calcium desensitization; inhibition, % at 7.15 µM; IANBD-labeled cardiac RTF, Ca2+ fluorescence; P19429+P45379; 0.12% of 340,000 active; AID 493244;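 active = inhibition above the mean inhibition of all tested compounds plus 3 SD, cut at about 17% in these data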;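 also: assay run at fixed EC70 calcium of 1.6 mM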
Active calls of the source: *; i = inactive; nt = not tested or not shown; + = active, no number.

SMILES | CRFR2-BP ag | RTF Ca sens act | CRFBP-R2 block | RTF Ca sens inh
CCN1C(=O)/C(=C/C=C2/CCCN2C)OC1=S | 47 | 32* | -15 | -38
CCCCc1ccc(/C(C)=N/Nc2cc(N3CCOCC3)nc(C)n2)cc1 | -3 | 6 | -18 | 4
Cc1ccc(SCc2cc(=O)[nH]c(SCC(=O)Nc3cc(Cl)ccc3Cl)n2)cc1 | 0 | 9 | 68* | -2
N#C/C(=C\c1ccc(O)cc1)c1nc2ccccc2o1 | 23 | 0 | 3 | -2
CCOC(=O)C1Nc2ccccc2C2C(O)C(O)CC12 (stereo not given) | 0 | 80* | -6 | -73
Cc1cc(OC(C)C(=O)NCc2ccccn2)c2c(C)c(C)c(=O)oc2c1 (stereo not given) | 0 | 1 | -6 | -4
O=C1c2cccc3c(N4CCCCC4)ccc(c23)C(=O)N1CCO | 118* | 76* | -154 | -101
N#CC1=C(N)SC(N)=C(C#N)C1CCc1ccccc1 | 103* | 39* | -41 | -55
O=S(=O)(NC1CCCCC1N1CCN(c2ccccc2F)CC1)c1ccc(Cl)cc1 (stereo not given) | 93* | 1 | -66 | -2
Nc1nn2c(-c3ccccc3)cc(=O)[nH]c2c1N=Nc1ccc(Br)cc1 | -1 | 1 | 73* | 3
C=C1C(C(=O)Nc2ccccc2)C1C(=O)Nc1ccccc1 (stereo not given) | 0 | 1 | 59* | 0
COc1ccc(C(=O)COC(=O)CCNS(=O)(=O)c2ccc(NC(C)=O)cc2)c(OC)c1 | 1 | 6 | 51* | -7
O=C(NC12CC3CC(CC(C3)C1)C2)C1CCCN1C(=O)Nc1ccccc1 (stereo not given) | -2 | 1 | -6 | -2
Nc1nonc1-n1nnc(C(=O)N/N=C/c2cc(Br)cs2)c1-c1ccccc1 | 0 | -2 | -49 | -13
O=[N+]([O-])c1ccc(N/N=C/c2sc(N3CCOCC3)nc2-c2ccccc2)c(S(=O)(=O)Nc2ccccc2Cl)c1 | 67* | 12 | -39 | -12
Cc1cccc(NC(=O)CCN2CCCCC2)c1 | 6 | 0 | 7 | -2
C#CCOCCOCCOCCNc1nc(N2CCN(C(=O)CCCCCCCCCCNC(=O)Cn3cc(CCCCCN)nn3)CC2)nc(N2CCN(C(=O)CCCCCCCCCCNC(=O)[C@H]([C@@H](C)CC)n3cc(CCCCCN)nn3)CC2)n1 | 89* | -1 | -61 | 3
CCCCc1nnc(NC(=O)COC)s1 | 1 | -1 | -4 | -1
CN(C)/C=C1\C=C2C(=O)c3ccccc3N2C1=O | 217* | + | -220 | i
CN(C)C(=O)c1ccc(NC(=O)COC(=O)C2CCN(S(=O)(=O)c3ccc4c(c3)OCCO4)CC2)cc1 | -1 | 3 | -12 | 7
NC(=O)CS(=O)(=O)c1nc2ccccc2n1Cc1ccccc1F | 2 | -6 | 118* | 8
O=C(/C=C/c1cn(CC(O)CN2CCCCC2)c2ccccc12)c1cccs1 (stereo not given) | 63* | 29 | -80 | -30
COc1cc2c(cc1OC)/C(=C/C(=O)c1ccc(OC)c([N+](=O)[O-])c1)NCC2 | 0 | 0 | 57* | -9
Cc1ccc(S(=O)(=O)c2nnn3c2nc(N2CCOCC2)c2ccccc23)c(C)c1 | -1 | -5 | 106* | 1
O=C(Nc1ccc(N2CCOCC2)c(Cl)c1)c1ccc(F)cc1 | 1 | 3 | -31 | -7
SMILES | CRFR2-BP ag | RTF Ca sens act | CRFBP-R2 block | RTF Ca sens inh
O=C(NCc1ccncc1)c1cc(F)c(F)cc1Cl | 0 | 8 | 60* | -3
CCCCCC/C(=N/O)c1ccccn1 | -1 | 13 | 59* | -1
CC(C#N)(NC(=O)CN1CCN(S(=O)(=O)c2ccccc2C#N)CC1)C1CC1 (stereo not given) | 11 | 4 | -33 | -3
COc1ccc(CCN(Cc2ccccn2)C(=S)Nc2ccc(C)cc2)cc1OC | -2 | 1 | 0 | -6
COC(=O)c1cc(OC)c(OC)cc1NC(=O)c1c(-c2ccccc2)noc1C | -1 | 14 | 68* | -12
Cc1sc2ncnc(OCC(=O)NC(C)C)c2c1C | 10 | 1 | 90* | 6
CCN=C1S/C(=C\c2cn(CC)c3ccccc23)C(=O)N1CC | 0 | 2 | 0 | -3
O=c1oc(CCO)cc2ccc(Br)cc12 | 0 | -3 | 66* | 3
CS(=O)(=O)N1CCC(C(=O)NCc2ccc(Cl)cc2)CC1 | 0 | 5 | 6 | -8
O=C(NC(Cc1ccc(O)cc1)C(=O)O)c1ccc2c(c1)OCO2 (stereo not given) | -1 | -6 | 2 | -2
CCCc1nnc(NC(=O)CCC(=O)N2CCN(Cc3cc(Cl)ccc3OC)CC2)s1 | -2 | -2 | 1 | -5
O=C1c2cccc3c(O)ccc(c23)C(=O)N1Cc1ccco1 | 252* | 574* | -216 | i
O=C(O)COc1ccccc1/C=N/NC(=O)CSc1nc2ccccc2n1Cc1ccc(Cl)cc1 | -1 | 0 | 2 | 8
O=S(=O)(c1ccccc1)n1ccc2ccccc21 | 0 | -3 | 15 | -1
O=C(Nc1ccccc1N1CCCCC1)C1CCN(C(=O)c2ccc(Cl)cc2)CC1 | 3 | -12 | 100* | 1
Cc1ccc(O)c(N=Cc2cc(Cc3ccccc3)cc([N+](=O)[O-])c2O)c1 | -1 | -11 | 21 | 11
COc1cc(-c2noc(C)c2C(=O)NCc2ccc3c(c2)OCO3)cc(OC)c1OC | -1 | 9 | 7 | -1
CC(=O)Nc1ccc(N2C(=O)c3cccc4c(O)ccc(c34)C2=O)cc1 | 201* | 609* | -168 | i
CC1CCN(C(=O)C2CCN(S(=O)(=O)c3cccs3)CC2)CC1 | 0 | -4 | 106* | 7
COc1ccc(NC(=O)CN(C)C(=O)c2cc3c(s2)CCCCC3)cc1 | -1 | -4 | 17 | -6
Cc1c(C(=O)NNC(=S)NCc2ccc(Cl)cc2)oc2ccccc12 | -7 | 0 | 4 | -3
O=C(CCn1c2c(c3ccccc31)CCCC2)NNC(=O)c1ccccc1C(=O)O | 55* | 2 | -9 | 0
COc1ccc(C(=O)C2CCCN(Cc3cccn3-c3ccc(Cl)cn3)C2)c(OC)c1 (stereo not given) | 11 | -4 | -3 | -7
Cn1nnc(NC(=S)NC(=O)c2cccc3c(Cl)cccc23)n1 | 0 | -5 | 3 | 0
CCN(CC)CCNC(=O)C1c2cc(OC)c(OC)cc2C(=O)N(C)C1c1cccs1 (stereo not given) | 1 | 6 | 2 | -2
SMILES | CRFR2-BP ag | RTF Ca sens act | CRFBP-R2 block | RTF Ca sens inh
CSc1nc2cc(Cl)ccc2s1 | -1 | -2 | 52* | -25
Cn1c(O)c(N=NC(=O)c2ccccc2O)c2ccccc21 | -2 | 0 | -10 | 5
O=C1/C(=C/c2ccc(O)cc2)SC(=S)N1Cc1cccnc1 | 107* | -6 | -51 | -1
O=C1S/C(=C\c2ccc(N3CCOCC3)o2)C(=O)N1Cc1ccc(F)cc1 | 32 | 50* | -9 | -40
Cc1ccc([N+](=O)[O-])cc1NC(=O)CSc1n[nH]c(-c2cccnc2)n1 | 1 | -7 | 3 | 2
Cn1c(COc2ccccc2)nnc1SCC(=O)c1cccc([N+](=O)[O-])c1 | 1 | 2 | 59* | -6
NS(=O)(=O)c1ccc(NC(=O)CSc2nnc(COc3ccccc3Cl)n2C2CC2)cc1 | -2 | 9 | 63* | -25

Compound activity deposited in PubChem by several laboratories.
